PubChem BioAssay (EPA / NIEHS)
Records with an inconclusive call do not appear. The source made the active and inactive calls. Rule for the calls, unless noted: active = hit-call score of the fitted dose curve at least 0.9, where 1 is the maximum; inconclusive = response in the unintended direction; inactive = score below 0.9.

Experiment: ACEA_ER_80hr: ACEA Biosciences xCELLigence Real-Time Cell Analysis on Estrogen Receptor Agonism for Proliferation (AID 2282667)
Conditions: T47D proliferation, impedance (xCELLigence), 80 h
Procedure, shortened: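 T-47D cells monitored by electrical impedance (xCELLigence) with compound present throughout; 80 h timepoint, positive-direction fitting versus DMSO. Eight-point 1:4 dilutions from 100 uM final, duplicate plates.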

SMILES | outcome | AC50
CCn1nc(C)c2c1C(=O)NCC(c1ccc(O)cc1)=N2 | inactive | 
NC(=O)NN=Cc1ccc([N+](=O)[O-])o1 |  | 10.5 µM (active)
FC(F)(F)C(F)(F)C(F)(F)C(F)(F)C(F)(F)C(F)(F)I | inactive | 
OCCC(F)(F)C(F)(F)C(F)(F)C(F)(F)F | inactive | 
Cn1c(=O)c2[nH]cnc2n(C)c1=O | inactive | 
C[Si](C)(C)C(F)(F)C(F)(F)C(F)(F)F | inactive | 
FC(F)C(F)(F)COCC1CO1 (stereo unspecified) | inactive | 
OC(O)(C(F)C(O)(O)C(F)(F)F)C(F)(F)F | inactive | 
O=C(N[C@H](CO)[C@H](O)c1ccc([N+](=O)[O-])cc1)C(Cl)Cl | inactive | 
c1ccc2cc3ccccc3cc2c1 | inactive | 
FC(F)(F)COC(OCC(F)(F)F)OCC(F)(F)F | inactive | 
S=P(N1CC1)(N1CC1)N1CC1 | inactive | 
c1ccc2ncccc2c1 | inactive | 
OCc1c[nH]c2ccccc12 | inactive | 
NCC(F)(F)C(F)(F)C(F)(F)C(F)(F)F | inactive | 
O=S(=O)(O)CCC(F)(F)C(F)(F)C(F)(F)C(F)(F)C(F)(F)C(F)(F)F | inactive | 
FC(F)=C(F)C(F)(F)C(F)(F)C(F)(F)C(F)(F)C(F)(F)C(F)(F)F | inactive | 
CCCCOC(=O)c1ccccc1 | inactive | 
CCCCCCCCN(C)C | inactive | 
CCCCC(CC)C(=O)OCCOCCOCCOC(=O)C(CC)CCCC (stereo unspecified) | inactive | 
O=C(O)CO | inactive | 
O=C(Cl)C(F)(F)C(F)(F)C(F)(F)C(=O)Cl | inactive | 
Cc1cccc(O)c1C | inactive | 
C[C@]12C=CC(=O)C=C1CC[C@H]1[C@@H]3C[C@@H](O)[C@](O)(C(=O)CO)[C@@]3(C)C[C@H](O)[C@@]12F |  | 10.9 µM (active)
O=C(O)c1cccc(C[C@@H]2COc3ccc(OCc4nc5cc(F)ccc5s4)cc3[C@@H]2O)c1 | inactive | 
OC(Cn1cncn1)(Cn1cncn1)c1ccc(F)cc1F | inactive | 
OCCOCCOCCO | inactive | 
CCCCN1C(=O)[C@@H]([C@H](O)C2CCCCC2)NC(=O)C12CCN(Cc1ccc(Oc3ccc(C(=O)O)cc3)cc1)CC2 | inactive | 

Experiment: APR_HepG2_CellCycleArrest_24hr: Apredica 24-hour HepG2 Assay for Cell Cycle Arrest (AID 2282905; active = hit-call score of the fitted dose curve at least 0.9, where 1 is the maximum; inactive = score below 0.9;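 note: cell cycle arrest scored as ratio of 2N to 4N nuclear DNA content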)
Conditions: imaging, actives raise or lower the signal
Procedure, shortened: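 Compounds at 0.39–200 uM (0.5% DMSO) for 24 h, then fixed and Hoechst 33342 stained. Cell-cycle analysis of nuclear DNA content by high-content imaging, fitted bidirectionally versus DMSO.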

SMILES | outcome | AC50
CCn1nc(C)c2c1C(=O)NCC(c1ccc(O)cc1)=N2 | inactive | 
NC(=O)NN=Cc1ccc([N+](=O)[O-])o1 |  | 81.4 µM (active)
Cn1c(=O)c2[nH]cnc2n(C)c1=O | inactive | 
c1ccc2cc3ccccc3cc2c1 |  | 106 µM (active)
c1ccc2ncccc2c1 | inactive | 
CCCCOC(=O)c1ccccc1 | inactive | 
CCCCCCCCN(C)C | inactive | 
CCCCC(CC)C(=O)OCCOCCOCCOC(=O)C(CC)CCCC (stereo unspecified) | inactive | 
C[C@]12C=CC(=O)C=C1CC[C@H]1[C@@H]3C[C@@H](O)[C@](O)(C(=O)CO)[C@@]3(C)C[C@H](O)[C@@]12F | inactive | 
O=C(O)c1cccc(C[C@@H]2COc3ccc(OCc4nc5cc(F)ccc5s4)cc3[C@@H]2O)c1 |  | 50.1 µM (active)
OC(Cn1cncn1)(Cn1cncn1)c1ccc(F)cc1F | inactive | 
OCCOCCOCCO | inactive | 
CCCCN1C(=O)[C@@H]([C@H](O)C2CCCCC2)NC(=O)C12CCN(Cc1ccc(Oc3ccc(C(=O)O)cc3)cc1)CC2 | inactive | 
